Calls of active or inactive are those of the source. Entries that show only a call come without a potency. Unless noted, calls follow the shape of the dose curve; as a rule, active = well fitted activation curve with a large enough effect in the repeat runs; inconclusive = weak or mixed curves; inactive = flat fitted curve, though single readings scatter.

KiSS-1 receptor (Homo sapiens), sequence (Q969F8 whole entry, looked up): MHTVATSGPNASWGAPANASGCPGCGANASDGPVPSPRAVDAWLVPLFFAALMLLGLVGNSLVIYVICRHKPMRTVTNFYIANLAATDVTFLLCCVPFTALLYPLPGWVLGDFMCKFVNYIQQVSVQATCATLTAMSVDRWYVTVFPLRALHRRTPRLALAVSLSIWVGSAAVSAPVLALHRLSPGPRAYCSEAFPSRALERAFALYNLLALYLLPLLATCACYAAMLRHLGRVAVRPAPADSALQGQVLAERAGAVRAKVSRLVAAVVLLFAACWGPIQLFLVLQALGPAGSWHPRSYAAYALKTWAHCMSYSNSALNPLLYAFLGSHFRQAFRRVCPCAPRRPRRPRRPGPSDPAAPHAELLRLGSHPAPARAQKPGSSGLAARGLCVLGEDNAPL
Gonadotropin-releasing hormone receptor (Homo sapiens), sequence (P30968 whole entry, looked up): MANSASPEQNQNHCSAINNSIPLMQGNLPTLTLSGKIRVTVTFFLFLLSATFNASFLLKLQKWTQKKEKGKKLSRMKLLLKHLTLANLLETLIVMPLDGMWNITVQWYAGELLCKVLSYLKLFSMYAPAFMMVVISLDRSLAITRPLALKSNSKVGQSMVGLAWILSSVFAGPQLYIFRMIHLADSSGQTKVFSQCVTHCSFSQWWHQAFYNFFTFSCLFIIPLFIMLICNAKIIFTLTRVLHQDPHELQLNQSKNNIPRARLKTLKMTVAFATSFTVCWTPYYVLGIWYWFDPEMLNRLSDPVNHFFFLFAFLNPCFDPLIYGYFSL

The first experiment addresses Gonadotropin-releasing hormone receptor (Homo sapiens) (UniProt P30968). The experiment is described as follows: Human gonadotropin-releasing hormone receptor (GnRHR) small molecule agonists, calcium flux assay in GnRHR-HEK293 cells (AID 1920063; calls by dose curve; also: nearly all actives have a fitted effect of over 35% in size; also: potency is read from the fitted curve at half-maximal effect). The following applies: calcium flux fluorescence, agonist mode; series mostly up to 57.6 µM. An outline of the steps:
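Agonist mode: compounds at 15 concentrations, in triplicate, went onto calcium dye-loaded GnRHR-HEK293 cells. Intracellular calcium was then followed as 480/540 nm fluorescence at 1 s intervals over 3 min.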
Consider `C=Cc1c(C)c2cc3[nH]c(cc4nc(cc5nc(cc1[nH]2)C(C)=C5CCC(=O)O)C(CCC(=O)O)=C4C)c(C)c3C=C`, for which the Potency result is “inactive”.

In the case of `CCCCCCCOC(=O)CCC`, the Potency result was “inactive”.

With `CCCCCCCCC(=O)OCC(C)OC(=O)CCCCCCCC` (stereo not given), the Potency result was “inactive”.

On to `CCN1/C(=C/C=C/c2sc3ccccc3[n+]2CC)Sc2ccccc21`, for which the activity change is -1.77% [at 11.8 µM, active compounds read high] (inactive).

Consider `c1cnc(N2CCN(Cc3ccc4c(c3)OCO4)CC2)nc1`, for which the Potency result is “inactive”.

On to `C=C[Si]1(C)O[Si](C)(C=C)O[Si](C)(C=C)O[Si](C)(C=C)O1` (stereo not given), for which the Potency result was “inactive”.

For the compound `CCN(Cc1cccnc1)C(=O)c1cccc(Cl)c1[C@]1(C)C(=O)N(Cc2ccc(OC)cc2OC)c2ccc(Cl)cc21`, the Potency entry is “inactive”.

With `CCCNC(C)(C)COC(=O)c1ccccc1`, the Potency entry was “inactive”.

In the case of `CCCCCCCCCCl`, the Potency entry was “inactive”.

For `CCCCCC(C)OC(=O)COc1ccc(Cl)c2cccnc12` (stereo not given), the Potency result is “inactive”.

In the case of `O=C(N[C@H](CO)[C@H](O)c1ccc([N+](=O)[O-])cc1)C(Cl)Cl`, the Potency result was “inactive”.

Regarding `CC(=O)Nc1ccc(/C=N/NC(N)=S)cc1`, the Potency entry is “inactive”.

On to `C=O`, for which the Potency entry is “inactive”.

`CC(C)(C)C1=CC(=O)C=C(C(C)(C)C)C1=O`: the Potency entry is “inactive”.

Consider `C=CC(=C)CCCC(C)(C)OC(C)=O`, for which the Potency entry is “inactive”.

On to `CC/C=C\CCCCCCCCCCOC(C)=O`, for which the Potency result is “inactive”.

Take `Oc1ccc(C2(c3ccc(O)cc3)CC3CC2C2CCCC32)cc1` (stereo not given): the Potency result is “inactive”.

Regarding `O=c1[nH]c(=O)n([C@H]2C[C@H](O)[C@@H](CO)O2)cc1C(F)(F)F`, the Potency entry was “inactive”.

Consider `Cc1cc(O)c2c(O)c3c(O)cccc3cc2c1`, for which the Potency entry was “inactive”.

`Cc1ccc(Br)cc1`: the Potency result was “inactive”.

Turning to `CC1CCC(CO)CC1` (stereo not given), the Potency entry was “inactive”.

With `C=Cc1ccc(OC(C)=O)cc1`, the Potency result is “inactive”.

For `Nc1ccc(/C=C/c2ccc(N)cc2S(=O)(=O)O)c(S(=O)(=O)O)c1`, the activity change is -1.31% [at 0.217 µM, active compounds read high] (inactive).

For the compound `Cc1cccc(N(C)C(=S)Oc2ccc3c(c2)C2CCC3C2)c1` (stereo not given), the Potency result is “inactive”.

As for `Cc1c(N)cccc1N`, the Potency result is “inactive”.

`CCC(CC)CO`: the Potency result is “inactive”.

For `Cc1c(N)c(=O)n(-c2ccccc2)n1C`, the Potency result was “inactive”.

For `N/C(=N\N=C\c1ccc(Cl)cc1)N/N=C/c1ccc(Cl)cc1`, the Potency result was “inactive”.

Take `O=C(NN1CCCC1)NS(=O)(=O)c1ccc(Cl)cc1`: the Potency result was “inactive”.

Consider `C=C[Si](OC(C)=O)(OC(C)=O)OC(C)=O`, for which the Potency entry was “inactive”.

Consider `O=C1C=CC(=O)N1`, for which the Potency result was “inactive”.

On to `CSc1ccc(Oc2ccc(S(N)(=O)=O)cc2CN(C)C)cc1C`, for which the Potency entry was “inactive”.

With `CCc1ccc2c(c1)C(=O)c1ccccc1C2=O`, the Potency entry is “inactive”.

Regarding `Cc1ccccc1S`, the Potency entry was “inactive”.

For the compound `OCCOCC#CCOCCO`, the Potency entry is “inactive”.

For `Cc1ccc(O)c2ncccc12`, the Potency entry was “inactive”.

With `COC(OC)(C(=O)c1ccccc1)c1ccccc1`, the Potency result is “inactive”.

For the compound `Cc1c(Nc2ncccc2C(=O)O)cccc1C(F)(F)F`, the Potency result is “inactive”.

As to `CC1(C)[C@@H](O)CC[C@]2(C)[C@H]3C(=O)C=C4[C@@H]5C[C@@](C)(C(=O)O)CC[C@]5(C)CC[C@@]4(C)[C@]3(C)CC[C@@H]12`, the Potency was 34.3 µM (active).

In the case of `CCCCCCCCS(=O)(=O)O`, the Potency result is “inactive”.

A further experiment has as its target KiSS-1 receptor (Homo sapiens) (UniProt Q969F8). The experiment is described as follows: Human kisspeptin (KISS1R) small molecule agonists, calcium flux assay in KISS1R-HEK293 cells (AID 1920064). The following applies: KISS1R-HEK293, calcium flux fluorescence, agonist; series mostly up to 76.8 µM. An outline of the steps: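 Agonist mode: intracellular calcium rise tracked at 1 s intervals over 3 min (480/540 nm) immediately after compound addition to dye-loaded KISS1R-HEK293 stable cells. Each compound tested at 15 concentrations in triplicate.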
With `C=Cc1c(C)c2cc3[nH]c(cc4nc(cc5nc(cc1[nH]2)C(C)=C5CCC(=O)O)C(CCC(=O)O)=C4C)c(C)c3C=C`, the Potency entry is “inactive”.

For the compound `CCCCCCCOC(=O)CCC`, the Potency result was “inactive”.

On to `CCCCCCCCC(=O)OCC(C)OC(=O)CCCCCCCC` (stereo not given), for which the Potency entry was “inactive”.

In the case of `CCN1/C(=C/C=C/c2sc3ccccc3[n+]2CC)Sc2ccccc21`, the activation was -1.63% [at 15.8 µM] (inactive).

Take `c1cnc(N2CCN(Cc3ccc4c(c3)OCO4)CC2)nc1`: the Potency entry was “inactive”.

For `C=C[Si]1(C)O[Si](C)(C=C)O[Si](C)(C=C)O[Si](C)(C=C)O1` (stereo not given), the Potency entry is “inactive”.

With `CCN(Cc1cccnc1)C(=O)c1cccc(Cl)c1[C@]1(C)C(=O)N(Cc2ccc(OC)cc2OC)c2ccc(Cl)cc21`, the Potency entry is “inactive”.

For the compound `CCCNC(C)(C)COC(=O)c1ccccc1`, the Potency entry is “inactive”.

Regarding `CCCCCCCCCCl`, the Potency entry is “inactive”.

As to `CCCCCC(C)OC(=O)COc1ccc(Cl)c2cccnc12` (stereo not given), the Potency result is “inactive”.

In the case of `O=C(N[C@H](CO)[C@H](O)c1ccc([N+](=O)[O-])cc1)C(Cl)Cl`, the Potency entry is “inactive”.

With `CC(=O)Nc1ccc(/C=N/NC(N)=S)cc1`, the Potency entry is “inactive”.

As to `C=O`, the Potency entry is “inactive”.

As to `CC(C)(C)C1=CC(=O)C=C(C(C)(C)C)C1=O`, the Potency result was “inactive”.

For the compound `C=CC(=C)CCCC(C)(C)OC(C)=O`, the Potency entry is “inactive”.

`CC/C=C\CCCCCCCCCCOC(C)=O`: the Potency entry was “inactive”.

For `Oc1ccc(C2(c3ccc(O)cc3)CC3CC2C2CCCC32)cc1` (stereo not given), the Potency entry is “inactive”.

For the compound `O=c1[nH]c(=O)n([C@H]2C[C@H](O)[C@@H](CO)O2)cc1C(F)(F)F`, the Potency entry was “inactive”.

For the compound `Cc1cc(O)c2c(O)c3c(O)cccc3cc2c1`, the Potency entry is “inactive”.

As for `Cc1ccc(Br)cc1`, the Potency entry is “inactive”.

Regarding `CC1CCC(CO)CC1` (stereo not given), the Potency entry is “inactive”.

For the compound `C=Cc1ccc(OC(C)=O)cc1`, the Potency entry was “inactive”.

On to `Nc1ccc(/C=C/c2ccc(N)cc2S(=O)(=O)O)c(S(=O)(=O)O)c1`, for which the activation is -0.667% [at 0.29 µM] (inactive).

On to `Cc1cccc(N(C)C(=S)Oc2ccc3c(c2)C2CCC3C2)c1` (stereo not given), for which the Potency result is “inactive”.

Consider `Cc1c(N)cccc1N`, for which the Potency result is “inactive”.

In the case of `CCC(CC)CO`, the Potency entry is “inactive”.

As to `Cc1c(N)c(=O)n(-c2ccccc2)n1C`, the Potency entry is “inactive”.

`N/C(=N\N=C\c1ccc(Cl)cc1)N/N=C/c1ccc(Cl)cc1`: the Potency entry is “inactive”.

Consider `O=C(NN1CCCC1)NS(=O)(=O)c1ccc(Cl)cc1`, for which the Potency entry is “inactive”.

`C=C[Si](OC(C)=O)(OC(C)=O)OC(C)=O`: the Potency result is “inactive”.

As for `O=C1C=CC(=O)N1`, the Potency entry was “inactive”.

As for `CSc1ccc(Oc2ccc(S(N)(=O)=O)cc2CN(C)C)cc1C`, the Potency entry was “inactive”.

For the compound `CCc1ccc2c(c1)C(=O)c1ccccc1C2=O`, the Potency result was “inactive”.

Take `Cc1ccccc1S`: the Potency result was “inactive”.

As for `OCCOCC#CCOCCO`, the Potency result was “inactive”.

For the compound `Cc1ccc(O)c2ncccc12`, the Potency entry is “inactive”.

For the compound `COC(OC)(C(=O)c1ccccc1)c1ccccc1`, the Potency entry was “inactive”.

For the compound `Cc1c(Nc2ncccc2C(=O)O)cccc1C(F)(F)F`, the Potency result is “inactive”.

`CC1(C)[C@@H](O)CC[C@]2(C)[C@H]3C(=O)C=C4[C@@H]5C[C@@](C)(C(=O)O)CC[C@]5(C)CC[C@@]4(C)[C@]3(C)CC[C@@H]12`: the Potency entry was “inactive”.

On to `CCCCCCCCS(=O)(=O)O`, for which the Potency result was “inactive”.

Values taken from PubChem BioAssay (Tox21).
